A short description of assay [1]: HepG2 liver cancer cell viability effects, profiling panel, resazurin fluorescence, 24 h, PK04 Diversity Set (AID 1172). Note: test concentration not given here. Particulars: higher = more signal.
A short description of assay [2]: basal S. cerevisiae growth modulation, no modifier, primary screen, OD600, strain BY4716, 24 h, basal condition (AID 1173). Particulars: OD600, 24 h, higher = more signal, called active from +8 up or from −8 down.
A short description of assay [3]: MM1S myeloma cell viability, profiling panel, resazurin fluorescence, basal, 24 h, PK04 Diversity Set (AID 1174).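 Note: MM1S multiple myeloma cell line; test concentration not given here.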 Particulars: higher = more signal, called active from +8 up or from −8 down.
The target in assay [4] is Dihydroorotate dehydrogenase (quinone), mitochondrial (Plasmodium falciparum (isolate 3D7)) (UniProt Q08210). Description: PfDHODH enzyme inhibitors, primary screen, biochemical, C-terminal His tag, absorbance 600 nm (AID 1175).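 Note: recombinant parasite enzyme with a five histidine tag at its C terminus; test concentration not given here.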 Particulars: DCIP absorbance 600 nm, higher = more signal, called active from +8 up or from −8 down.
A short description of assay [5]: P. aeruginosa biofilm formation inhibitors, primary screen, strain PAO1, LB-PBS medium, absorbance 600 nm (AID 1176). Note: test concentration not given here. Particulars: P. aeruginosa PAO1 growth/biofilm, A600, 12 h; higher = more signal.
Assay [6] is described as follows: S. cerevisiae RM11-1a growth modifiers, primary screen, strain RM11-1a, OD600, basal, 24 h (AID 1177).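 Note: cultures grown under basal conditions with no added stressor; test concentration not given here.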 Particulars: OD600, 24 h, higher = more signal, called active from +8 up or from −8 down.
Assay [7] can be described thus: E. coli acrAB mutant growth effects, primary screen, E. coli filamentation inducers, strain DRC39, OD650, 24 h (AID 1178).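 Note: growth measured as culture turbidity by optical density at 650 nm; test concentration not given here.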 Particulars: higher = more signal, called active from +8 up or from −8 down.
Assay [8] in a line: E. coli acrAB mutant growth effects, primary screen, E. coli filamentation inducers, strain DRC39, OD650, 48 h (AID 1179).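 Note: screen aims at cell division blockers that make cells filament.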 Particulars: E. coli DRC39 delta-acrAB growth, higher = more signal, called active from +8 up or from −8 down.
The nature of assay [9]: RPMI8226 myeloma cell viability, profiling panel, resazurin fluorescence, basal, 24 h, PK04 Diversity Set (AID 1180).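 Note: RPMI8826 multiple myeloma cell line at 5000 cells per well; test concentration not given here.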 Particulars: higher = more signal. For orientation: Alamar Blue is a resazurin reagent that responds to reducing activity.
In assay [10] the target is E3 ubiquitin-protein ligase XIAP (Homo sapiens) (UniProt P98170). Description: XIAP binders, primary screen, biophysical, small-molecule microarray, fluorescence 635 nm (AID 1181).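 Note: score merges 667 nm emission and signal to noise over triplicate slides.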 Particulars: small-molecule microarray binding, higher = more signal.

The source of these data is PubChem BioAssay.

Molecules are shown by their SMILES. The source made the active and inactive calls. Unless noted, the rule behind the calls is not given here.

Dihydroorotate dehydrogenase (quinone), mitochondrial (Plasmodium falciparum (isolate 3D7)), sequence (Q08210 whole entry, looked up): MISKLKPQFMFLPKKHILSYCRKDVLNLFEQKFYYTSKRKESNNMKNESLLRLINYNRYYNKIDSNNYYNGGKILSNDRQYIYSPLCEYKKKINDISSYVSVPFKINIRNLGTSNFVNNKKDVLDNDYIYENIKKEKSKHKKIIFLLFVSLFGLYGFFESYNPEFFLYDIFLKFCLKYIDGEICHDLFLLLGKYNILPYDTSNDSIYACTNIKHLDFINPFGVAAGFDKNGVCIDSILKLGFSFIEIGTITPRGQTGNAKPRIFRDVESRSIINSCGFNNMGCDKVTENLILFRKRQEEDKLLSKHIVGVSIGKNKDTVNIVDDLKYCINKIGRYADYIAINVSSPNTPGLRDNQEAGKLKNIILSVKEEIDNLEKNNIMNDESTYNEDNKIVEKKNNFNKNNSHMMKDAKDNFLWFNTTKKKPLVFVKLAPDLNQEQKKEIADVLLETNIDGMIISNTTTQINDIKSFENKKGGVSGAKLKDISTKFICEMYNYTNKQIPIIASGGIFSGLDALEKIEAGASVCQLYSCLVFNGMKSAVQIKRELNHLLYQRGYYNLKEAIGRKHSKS
E3 ubiquitin-protein ligase XIAP (Homo sapiens), sequence (P98170 whole entry, looked up): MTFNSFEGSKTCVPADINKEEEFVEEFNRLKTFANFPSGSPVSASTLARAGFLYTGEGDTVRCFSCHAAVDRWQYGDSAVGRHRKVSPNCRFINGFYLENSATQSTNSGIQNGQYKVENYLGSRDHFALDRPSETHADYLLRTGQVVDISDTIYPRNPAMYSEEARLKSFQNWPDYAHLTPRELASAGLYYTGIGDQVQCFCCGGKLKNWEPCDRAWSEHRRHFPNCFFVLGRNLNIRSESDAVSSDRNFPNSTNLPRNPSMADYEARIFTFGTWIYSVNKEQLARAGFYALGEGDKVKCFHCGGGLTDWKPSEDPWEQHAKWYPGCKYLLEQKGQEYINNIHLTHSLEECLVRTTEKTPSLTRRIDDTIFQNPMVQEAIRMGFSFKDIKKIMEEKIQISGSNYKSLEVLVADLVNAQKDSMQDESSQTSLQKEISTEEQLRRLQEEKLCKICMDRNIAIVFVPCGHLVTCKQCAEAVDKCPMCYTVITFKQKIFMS

For the molecule `OCCCC1=CC(C2CC2)N(Cc2cccc(OC(F)(F)F)c2)CC1` (stereo not given), the z-score in assay [1] was 0.702; in assay [2], -1.85 (inactive); in [3] it was 0.171 (inactive); in assay [5], -0.517 (inactive); in assay [6] it was 0.345 (inactive); in [7], 0.425 (inactive). Further, the z-score is 0.327 (inactive) in assay [8] and 0.365 in assay [9]. The composite z-score in assay [4] was -3.08 (inactive); in assay [10], 0.324.
As to `Cc1ccc(/C=C/C=O)cc1`, the z-score in assay [1] is -0.466; in assay [2], -1.75 (inactive); in assay [3] it was -0.509 (inactive); in assay [5], -0.64 (inactive); in [6] it was 0.213 (inactive); in [7], 0.562 (inactive). In addition, the z-score in assay [8] was 0.386 (inactive); in [9], 0.812. Also, the composite z-score in assay [4] is -0.962 (inactive); in assay [10] it was -0.214.
In the case of `[N-]=[N+]=Nc1ccccc1[C@H]1OC(c2ccc(OCCCO)cc2)=N[C@@]1(CCS(=O)(=O)c1ccccc1)C(=O)NCc1ccccc1`, the z-score is 0.614 in assay [1]; -0.008 (inactive) in assay [2]; -0.548 (inactive) in assay [3]; 0.441 (inactive) in [5]; -0.22 (inactive) in assay [6]; -0.0211 (inactive) in assay [7]. Moreover, the z-score was -0.77 (inactive) in [8] and -0.129 in [9]. In addition, the results for the composite z-score in assay [4] and in assay [10] were 0.44 (inactive) and 0.0623, respectively.
Consider `CC(C)(C)OC(=O)CC[C@]1(C(N)=O)N=C(c2ccc(OCCCO)cc2)O[C@H]1c1ccccc1`, for which the z-score in assay [1] was -0.49; in [2], 0.45 (inactive); in [3], -0.689 (inactive); in [5], 0.55 (inactive); in assay [6], 0.663 (inactive); in assay [7], -0.218 (inactive). Also, the z-score in assay [8] is -0.585 (inactive); in [9], -0.676. Besides, the composite z-score in assay [4] was -0.0959 (inactive); in assay [10], 0.12.
As to `CC(C)(C)OC(=O)CC[C@]1(C(=O)NCCN2CCOCC2)COC(c2ccc(OCCCO)cc2)=N1`, the z-score in assay [1] was 0.0093; in [2], 0.321 (inactive); in assay [3] it was 0.382 (inactive); in [5], -0.525 (inactive); in assay [6], 0.345 (inactive); in assay [7] it was 0.119 (inactive). The z-score in assay [8] is 1.18 (inactive); in [9] it was 0.513. Further, the composite z-score in assay [4] was 0.731 (inactive); in [10], -0.0118.
As to `O=C(CS)NCCCCCNC(=O)[C@H]1C[C@H]2C(=O)NCC(=O)N2[C@H]1c1cccc(OCCO)c1`, the z-score in assay [1] was 0.942; in assay [2], -0.191 (inactive); in assay [3], 1.49 (inactive); in [5], -0.764 (inactive); in assay [6], -0.39 (inactive); in [7] it was 0.325 (inactive). Moreover, the z-score in [8] is 0.261 (inactive); in [9], 1.28. Besides, the figures for the composite z-score in [4] and in assay [10] were 0.258 (inactive) and 0.0174, respectively.
`CCCCN1CC=CC23O[C@@H]4C=CCOC(=O)[C@@H]4[C@H]2C(=O)N(CCCCCCO)[C@@H]3C1=O` (stereo not given in full): the z-score in assay [1] is -0.556; in [2] it was 0.0518 (inactive); in [3], 0.0626 (inactive); in [5], -0.112 (inactive); in assay [6] it was -0.55 (inactive); in assay [7] it was 0.272 (inactive). Besides, the values for the z-score in [8] and in [9] were 0.25 (inactive) and -0.386, respectively. The figures for the composite z-score in [4] and in [10] were -0.838 (inactive) and 0.245, respectively.
In the case of `COC(=O)[C@@]1(Cc2ccccc2)[C@H]2c3cc(C(=O)N(C)C)n(CCc4c[nH]c5ccc(O)cc45)c3C[C@H]2CN1C(=O)c1ccccc1`, the z-score in assay [1] is 0.236; in assay [2], 0.412 (inactive); in [3] it was -1.18 (inactive); in assay [5], 1.07 (inactive); in assay [6], -0.438 (inactive); in assay [7], 0.117 (inactive). Also, the z-score in assay [8] was 0.29 (inactive); in assay [9], -1.27. The composite z-score in [4] was -0.568 (inactive); in [10] it was -0.0261.
`COc1ccc(C(O)C2C=CC3C(=O)N(C)C(=O)C3N2N(c2ccccc2)c2ccccc2)c2ccccc12` (stereo not given): the z-score in assay [1] is -1; in [2], 0.618 (inactive); in assay [3], -1.57 (inactive); in [5], 0.447 (inactive); in assay [6], 0.588 (inactive); in assay [7], -0.546 (inactive). Besides, the z-score in assay [8] was -0.225 (inactive); in assay [9] it was -1.14. Further, the composite z-score was 0.231 (inactive) in assay [4] and 0.239 in assay [10].
Turning to `COc1ccc(C(=O)Nc2ccc(CN3C(=O)[C@]4(O[C@H](CC(=O)N5CCC[C@H]5CO)[C@@H]([Si](C)(C)c5ccc(OC)cc5)[C@@H]4C)c4ccccc43)cc2)cc1`, the z-score is -1.79 in assay [1]; 0.082 (inactive) in [2]; -2.05 (inactive) in assay [3]; 0.0245 (inactive) in [5]; 0.557 (inactive) in [6]; -0.0895 (inactive) in assay [7]. Besides, the z-score was -0.381 (inactive) in assay [8] and -4.49 in [9]. In addition, the composite z-score is -2.56 (inactive) in assay [4] and -0.361 in [10].
Regarding `CC1CC/C=C\[C@H]2OC34C=CCN(Cn5nnc6ccccc65)C(=O)[C@H]3N(CCCCCO)C(=O)[C@@H]4C2C(=O)O1` (stereo not given in full), the z-score in [1] is 0.786; in assay [2], 0.0153 (inactive); in assay [3], -0.88 (inactive); in assay [5], 0.193 (inactive); in assay [6] it was 0.0538 (inactive); in assay [7], 0.67 (inactive). The z-score is 0.434 (inactive) in assay [8] and 0.796 in assay [9]. Moreover, the composite z-score in assay [4] is 0.374 (inactive); in assay [10] it was -0.148.
